Assay outcomes: PubChem BioAssay, several laboratories
BCLXL inh = Bcl-xL (human) inhibition | Q07817 | GST-Bcl-xL / FITC-Bim BH3 peptide fluorescence polarization | inhibition, % at 10.9 µM | 320,000 tested, 0.7% active;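 active = inhibition above the mean of all tested compounds plus 3 SD, cutoff set per campaign, cut at about 30% in these data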;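 note: inhibitors lower millipolarization by displacing the labeled peptide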
MEX-5 binding = C. elegans MEX-5 TCR-2 RNA binding activity | Q9XUB2 | MEX-5/FITC-TCR2 RNA binding, fluorescence polarization; hits give low values | activity score (negative = inhibition of binding), % at 10 µM | 300,000 tested, 0.38% active | AID 1832;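 active = inhibition past about -25% in most replicates, and total fluorescence under double the plate's negative control median, limit read from the data; inconclusive = replicates evenly split on the limit, or fluorescence at least double controls; inactive = too little inhibition in most replicates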
Target sequence (Q9XUB2 whole entry, looked up): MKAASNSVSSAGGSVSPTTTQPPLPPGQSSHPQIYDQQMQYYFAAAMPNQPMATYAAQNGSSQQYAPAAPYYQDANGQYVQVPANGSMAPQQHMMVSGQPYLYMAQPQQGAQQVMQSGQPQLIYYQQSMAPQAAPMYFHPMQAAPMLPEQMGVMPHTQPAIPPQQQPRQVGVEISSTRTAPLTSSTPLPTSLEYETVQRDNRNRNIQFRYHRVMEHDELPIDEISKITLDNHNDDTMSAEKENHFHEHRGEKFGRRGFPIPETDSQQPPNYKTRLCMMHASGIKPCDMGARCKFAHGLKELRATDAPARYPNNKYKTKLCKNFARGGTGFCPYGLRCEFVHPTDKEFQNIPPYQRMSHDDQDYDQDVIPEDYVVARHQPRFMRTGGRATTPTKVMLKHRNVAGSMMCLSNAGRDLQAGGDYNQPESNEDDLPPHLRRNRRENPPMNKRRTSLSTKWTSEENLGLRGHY
GLD-1 RNA inh = GLD-1-TGE RNA interaction inhibition (C. elegans). Q17339. purified GLD-1 + fluorescein TGE RNA, fluorescence polarization. inhibition, % at 5.96 µM. 320,000 tested, 0.44% active. AID 2280;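 active = percent inhibition above a per-plate cutoff, the plate mean of test compounds plus 3 SD, cut at about 30% in these data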
E coli Lon inh = E. coli protease La inhibition; purified E. coli Lon protease, fluorescence polarization; inhibition, % at 7.94 µM; 360,000 tested, 0.42% active; P0A9M0; in the data active = inhibition above about 13%, passing the limit was not always enough
MCL1 BIM primary = inhibitors of human MCL1 binding to BIM-BH3 peptide | GST-MCL1 / FITC-Bim-BH3 fluorescence polarization | Q07820 | inhibition, % at 10.9 µM | 320,000 tested, 0.68% active | AID 2057;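 active = inhibition above the mean inhibition of all tested compounds plus 3 SD, set per campaign, cut at about 40% in these data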;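 note: higher means more loss of mP so more displacement of Bim peptide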
Target sequence (Q07820 whole entry, looked up): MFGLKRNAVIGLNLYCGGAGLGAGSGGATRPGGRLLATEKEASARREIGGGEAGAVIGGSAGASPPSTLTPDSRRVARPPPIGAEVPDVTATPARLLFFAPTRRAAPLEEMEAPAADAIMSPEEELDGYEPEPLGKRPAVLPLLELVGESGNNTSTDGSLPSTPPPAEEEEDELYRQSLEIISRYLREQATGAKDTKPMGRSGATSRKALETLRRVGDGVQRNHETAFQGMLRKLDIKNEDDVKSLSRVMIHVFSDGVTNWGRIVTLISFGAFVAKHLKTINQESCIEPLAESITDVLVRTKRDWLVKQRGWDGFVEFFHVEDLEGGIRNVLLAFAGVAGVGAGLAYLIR
BCLXL inh confirm = Bcl-xL (human) inhibition, MCL1 counter-screen confirmation; shares compounds with MCL1 BIM primary; GST-Bcl-xL / FITC-Bim BH3 peptide FP binding; inhibition, % at 10.9 µM; 1,700 tested, 54% active;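 active = inhibition above a cutoff equal to the mean inhibition of all tested compounds plus 3 SD, cut at about 30% in these data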
MCL1 inh confirm = confirmation of human MCL1 and BIM-BH3 interaction inhibitors | shares compounds with MCL1 BIM primary | GST-MCL1 / FITC-Bim-BH3 fluorescence polarization | inhibition, % at 10.9 µM | 1,700 tested, 61% active | AID 2168;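 active = inhibition above the average of all tested compounds plus 3 SD, cut at about 40% in these data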
Each line names hits and unclear results; the compound was inactive in the other large screens (follow-up assays come after a bar, where shown). A selection: hits, their analogues and other compounds. The true share with any hit is near 1.4%.

O=C(O)c1ccc2nc(-c3ccccc3)c(-c3ccccc3)nc2c1	none
CNc1ccc2ncc(-c3ccc(OC)c(OC)c3)n2n1	none (no result: BCLXL inh, MEX-5 binding, GLD-1 RNA inh, MCL1 BIM primary)
O=C(CN1CCN(S(=O)(=O)c2ccc(F)cc2)CC1)Nc1ccc(F)cc1F	MCL1 BIM primary 174.4 | BCLXL inh confirm inactive | MCL1 inh confirm inactive
Cc1cc(=O)oc(C)c1C(=O)Nc1ccc2ncccc2c1	BCLXL inh 99.6, MCL1 BIM primary 96.8 | BCLXL inh confirm 78.9 | MCL1 inh confirm 82.2
CC1(C)Cc2cccc(OCC(=O)NCCc3ccc(S(N)(=O)=O)cc3)c2O1	BCLXL inh 35, MCL1 BIM primary 195 (no result: MEX-5 binding) | BCLXL inh confirm inactive | MCL1 inh confirm inactive
CC1=C(C(=O)N(C(C)C)C(C)C)CC(CC(=O)NCc2ccco2)C(=O)N1CCC1=CCCCC1 (stereo unspecified)	none (no result: BCLXL inh, MEX-5 binding, GLD-1 RNA inh, MCL1 BIM primary)
CCC1(C)CC(C#N)(C#N)C(=O)NC1=O (stereo unspecified)	none (no result: BCLXL inh, MEX-5 binding, GLD-1 RNA inh, MCL1 BIM primary)
CN(C(=O)C1Cc2c(-c3ccc(Cl)cc3)ccnc2O1)c1ccccc1 (stereo unspecified)	none (no result: BCLXL inh, MEX-5 binding, GLD-1 RNA inh, MCL1 BIM primary)
O=C(CN1C(=O)/C(=C\c2ccco2)SC1=S)Nc1ccc(O)cc1C(=O)O	BCLXL inh 46, MCL1 BIM primary 76 | BCLXL inh confirm inactive | MCL1 inh confirm inactive
Cc1cccn2c(=O)c3cc(C(=O)NCC4CCCO4)c(=N)n(C4CCCCC4)c3nc12 (stereo unspecified)	none
CC1(C)CC(=O)C2=C(C1)OC(N)=C(C#N)C2c1ccc(OC(=O)N2CCOCC2)cc1 (stereo unspecified)	none
CC1CCN(CCc2nc3cc(NC(=O)COc4ccc([N+](=O)[O-])cc4)ccc3n2C)CC1	none
O=C(c1ccco1)[C@@H]1[C@@H]2C(=O)N(c3ccc(Br)cc3)C(=O)[C@@H]2C2c3ccccc3C=CN21 (stereo partly specified)	none (no result: BCLXL inh, MEX-5 binding, GLD-1 RNA inh, MCL1 BIM primary)
COc1ccc(CN2CCNC(=O)C2CC(=O)N(C)C2CCOCC2)cc1OC (stereo unspecified)	none (no result: BCLXL inh, MEX-5 binding, GLD-1 RNA inh, MCL1 BIM primary)
CCCSCC(=O)Nc1ncc2c(n1)-c1ccccc1CC2	BCLXL inh 66, MCL1 BIM primary 62 | BCLXL inh confirm 71 | MCL1 inh confirm 90
COc1ccccc1OCc1nnc(SCC(=O)NCc2ccco2)n1Cc1ccco1	MCL1 BIM primary 46 | BCLXL inh confirm inactive | MCL1 inh confirm inactive
COC(=O)c1c(Cl)c2n3ccccc3c(C)c(-c3ccccc3)c-2c1C(=O)OC	BCLXL inh 172, MEX-5 binding -41, GLD-1 RNA inh 179, MCL1 BIM primary active | BCLXL inh confirm 37 | MCL1 inh confirm inactive
COc1cccc(OCCCn2cc(/C=C3/C(=N)N4C=C(C)SC4=NC3=O)c3ccccc32)c1	BCLXL inh 58.7, MEX-5 binding -29.2, MCL1 BIM primary 66.0 | BCLXL inh confirm inactive | MCL1 inh confirm inactive
CC1(C)CCN2CCC(C)(C)c3c(O)ccc1c32	BCLXL inh 141, GLD-1 RNA inh 77, MCL1 BIM primary 170 | BCLXL inh confirm inactive | MCL1 inh confirm inactive
CC1=C(C(=O)OCc2ccccc2)C(c2ccccc2Br)NC(=O)N1 (stereo unspecified)	none
C[C@@H]1CN([C@@H](C)CO)S(=O)(=O)c2ccc(Br)cc2O[C@H]1CN(C)C(=O)c1ccncc1	none (no result: BCLXL inh, MEX-5 binding, GLD-1 RNA inh, MCL1 BIM primary)
CCOC(=O)COn1c(=O)c(-c2ccc(F)cc2)[n+]([O-])c2ccccc21	none (no result: BCLXL inh, GLD-1 RNA inh, MCL1 BIM primary)
C=CCN1C(=O)C2(OCCO2)c2cc(C)ccc21	MCL1 BIM primary 40.0 | BCLXL inh confirm inactive | MCL1 inh confirm inactive
CC(OC(=O)c1ccc(-c2ccc(O)cc2)cc1)C(=O)NC1CCCCC1C (stereo unspecified)	none
Cc1ccc(NN2C(=O)C=C(c3ccccc3)C2=O)cc1	none (no result: BCLXL inh, GLD-1 RNA inh, MCL1 BIM primary)
Cc1cc(=O)oc(C)c1C(=O)Nc1ccc2nsnc2c1	none
CCOc1ccc(S(=O)(=O)Nc2ccc3c(c2)OCO3)cc1	none
Clc1cccc2sc(N3CCCCC3)nc12	BCLXL inh 69, MCL1 BIM primary 58 | BCLXL inh confirm inactive | MCL1 inh confirm inactive
COCCN1C(=O)CCC1(C)c1nnnn1-c1ccc2c(c1)OCCO2 (stereo unspecified)	none (no result: BCLXL inh, MEX-5 binding, GLD-1 RNA inh, MCL1 BIM primary)
Cc1ccc(S(=O)(=O)C(C#N)c2nc3ccccc3nc2N2CCCC2)cc1 (stereo unspecified)	BCLXL inh 83, GLD-1 RNA inh 57, MCL1 BIM primary 75 | BCLXL inh confirm 64 | MCL1 inh confirm 63
COc1cccc(CNC(=O)C2CCN(S(=O)(=O)c3ccc4c(c3)C(C)(C)C(=O)N4C)CC2)c1	none (no result: BCLXL inh, MEX-5 binding, GLD-1 RNA inh, MCL1 BIM primary)
Cc1ccc2[nH]c(=O)c3cc(C(=O)NC(C)C)sc3c2c1	BCLXL inh 138, GLD-1 RNA inh 155, MCL1 BIM primary 167 | BCLXL inh confirm inactive | MCL1 inh confirm inactive
CCOC(=O)[C@]12CCCC=C1N(Cc1ccc(Cl)cc1Cl)C(=O)[C@H](CC(=O)NCC1CCCCC1)C2	none (no result: BCLXL inh, MEX-5 binding, GLD-1 RNA inh, MCL1 BIM primary)
COc1cccc(=O)c2c(C)n(CC(=O)c3ccccc3)c(C)c12	MCL1 BIM primary 47.3 | BCLXL inh confirm inactive | MCL1 inh confirm inactive
O=[N+]([O-])c1nn(-c2ccc3c(c2)OCCO3)n(O)c1=NCc1ccccc1Cl	BCLXL inh 42, MCL1 BIM primary 54 | BCLXL inh confirm inactive | MCL1 inh confirm inactive
COc1cc(-c2nnc(SCc3cc(=O)oc4cc(O)c(O)cc34)o2)cc(OC)c1OC	MCL1 BIM primary 61.8 | BCLXL inh confirm inactive | MCL1 inh confirm 60.6
CC(C)(C)c1ccc(CC(=O)N2CCC2(C)C(=O)NS(=O)(=O)c2cccs2)cc1 (stereo unspecified)	none (no result: BCLXL inh, MEX-5 binding, GLD-1 RNA inh, MCL1 BIM primary)
OCc1ccccc1-c1ccc2nccn2c1	none (no result: BCLXL inh, MEX-5 binding, GLD-1 RNA inh, MCL1 BIM primary)
O=C(C=Cc1cccc(O)c1)c1ccccc1O	none (no result: BCLXL inh, MEX-5 binding, GLD-1 RNA inh, MCL1 BIM primary)
O=c1c2c(ncn2C2CCCC2)n(Cc2ccccc2)c(=O)n1CCOc1ccc(Br)cc1	MCL1 BIM primary 53 | BCLXL inh confirm inactive | MCL1 inh confirm inactive
Cc1noc(/C=C/N(C)C)c1S(=O)(=O)N1CCCC(C(=O)N2CCCCC2)C1 (stereo unspecified)	BCLXL inh 72.5, GLD-1 RNA inh 31.9, MCL1 BIM primary 66.3 | BCLXL inh confirm inactive | MCL1 inh confirm inactive
Clc1ccc(-c2cn3nc4c(nc3n2)CCCC4)cc1	BCLXL inh 104, GLD-1 RNA inh 81, MCL1 BIM primary 106 | BCLXL inh confirm 77 | MCL1 inh confirm 89
O=C1c2cccc3c([N+](=O)[O-])ccc(c23)C(=O)N1c1ccc(Cl)cn1	BCLXL inh 120, GLD-1 RNA inh 103, E coli Lon inh 65, MCL1 BIM primary 139 | BCLXL inh confirm 82 | MCL1 inh confirm 105
O=C(Nc1ccn(CCCNC2CCN(Cc3ccccc3)CC2)c(=O)n1)OCc1ccccc1	none (no result: BCLXL inh, MEX-5 binding, GLD-1 RNA inh, MCL1 BIM primary)
Cc1nc2c(OCc3ccc(C#N)cc3)cccn2c1N(C)Cc1cccs1	none (no result: BCLXL inh, MEX-5 binding, GLD-1 RNA inh, MCL1 BIM primary)
O=C(Nc1ccc(F)c(Cl)c1)C1Cc2c(-c3ccco3)ccnc2O1 (stereo unspecified)	none (no result: BCLXL inh, MEX-5 binding, GLD-1 RNA inh, MCL1 BIM primary)
